# PubChem BioAssay
# Unmarked numbers belong to inactive results. For part of these data: Entries with a potency or affinity are not part of this list. Calls of active or inactive are those of the source. Unless noted, no rule for the calls is given here.
# Legend:
# [1] = antimalarial activity against Dd2 strain (AID 2302;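 active = growth inhibition above 50% at the single 2 µM test dose, taken to imply half-maximal potency below 2 µM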;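 also: 0% = DMSO untreated growth and 100% = chloroquine plus artemisinin killed control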); settings: P. falciparum Dd2 in RBCs, LDH growth readout, 72 h; at 2 µM; hits give high values
# [2] = HepG2 cytotoxicity, primary screen, cytotoxicity control for P. falciparum antimalarial project, cell-based, ATP luminescence (AID 2303;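 active = inhibition above 50%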;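 also: 0% = DMSO wells and 100% = digitonin-killed cells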); settings: HepG2 viability, 24-48 h, at 10 µM, hits give high values
# [3] = biological target: L-lactate dehydrogenase (Plasmodium falciparum (isolate CDC / Honduras)) (UniProt Q27743); test: PfLDH activity inhibition – cell lysate, 3D7 strain, counter-screen for P. falciparum growth inhibition project (AID 2304);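 also: 0% = vehicle and 100% = reference inhibitor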; settings: P. falciparum 3D7 crude extract, LDH APAD/NBT absorbance; at 2 µM; hits give high values
# [4] = inhibition of 3D7 malaria parasite growth – strain 3D7 (AID 2306);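 also: 0% = DMSO wells and 100% = chloroquine plus artemisinin control wells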; settings: P. falciparum 3D7 erythrocytic growth, LDH absorbance, 72 h; at 2 µM; hits give high values
# [5] = biological target: Calcium-dependent protein kinase 1 (Plasmodium falciparum (isolate 3D7)) (UniProt P62344); test: PfCDPK1 kinase inhibitors, biochemical, TCAMS library (AID 1159585; cut-off not given, nearly all actives have IC50 up to about 0.98 µM;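 also: inhibitors leave more ATP so luminescence rises with inhibition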); settings: recombinant PfCDPK1, Kinase-Glo ATP depletion luminescence
# [6] = biological target: Plasmodium falciparum protein kinase 6 (PK6, PF3D7_1337100) (UniProt Q8IDW1); test: PfPK6 kinase inhibitors, biochemical, TCAMS library (AID 1159586); settings: recombinant PfPK6, Kinase-Glo ATP depletion luminescence
# [7] = biological target: Protein kinase 7 (PK7), Plasmodium falciparum 3D7 (PF3D7_0213400) (UniProt Q7YTF7); test: inhibition of Plasmodium PK7 catalytic activity – biochemical, TCAMS antimalarial set, Kinase-Glo luminescence (AID 1159587); settings: recombinant PfPK7, Kinase-Glo ATP depletion luminescence
# [8] = biological target: Calcium-dependent protein kinase 4 (Plasmodium falciparum (isolate 3D7)) (UniProt Q8IBS5); test: PfCDPK4 kinase inhibitors, biochemical, TCAMS library (AID 1159588; cut-off not given, nearly all actives have IC50 up to about 0.91 µM); settings: recombinant PfCDPK4, Kinase-Glo ATP depletion luminescence
# Sequence of Calcium-dependent protein kinase 4 (Plasmodium falciparum (isolate 3D7)) (Q8IBS5 whole entry, looked up): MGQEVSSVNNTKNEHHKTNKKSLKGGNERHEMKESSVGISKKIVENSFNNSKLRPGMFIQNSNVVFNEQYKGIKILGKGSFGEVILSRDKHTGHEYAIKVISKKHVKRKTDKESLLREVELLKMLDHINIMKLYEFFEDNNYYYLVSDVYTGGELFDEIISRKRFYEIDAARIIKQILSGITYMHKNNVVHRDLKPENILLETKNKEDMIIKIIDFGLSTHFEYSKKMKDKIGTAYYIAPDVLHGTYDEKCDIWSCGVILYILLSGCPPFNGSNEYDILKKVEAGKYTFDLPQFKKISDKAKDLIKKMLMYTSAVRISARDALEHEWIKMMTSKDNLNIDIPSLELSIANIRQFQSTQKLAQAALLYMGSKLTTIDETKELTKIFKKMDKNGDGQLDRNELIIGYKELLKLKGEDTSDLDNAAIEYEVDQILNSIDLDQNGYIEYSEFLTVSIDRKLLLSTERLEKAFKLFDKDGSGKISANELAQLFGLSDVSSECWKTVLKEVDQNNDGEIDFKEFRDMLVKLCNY
# Sequence of Calcium-dependent protein kinase 1 (Plasmodium falciparum (isolate 3D7)) (P62344 whole entry, looked up): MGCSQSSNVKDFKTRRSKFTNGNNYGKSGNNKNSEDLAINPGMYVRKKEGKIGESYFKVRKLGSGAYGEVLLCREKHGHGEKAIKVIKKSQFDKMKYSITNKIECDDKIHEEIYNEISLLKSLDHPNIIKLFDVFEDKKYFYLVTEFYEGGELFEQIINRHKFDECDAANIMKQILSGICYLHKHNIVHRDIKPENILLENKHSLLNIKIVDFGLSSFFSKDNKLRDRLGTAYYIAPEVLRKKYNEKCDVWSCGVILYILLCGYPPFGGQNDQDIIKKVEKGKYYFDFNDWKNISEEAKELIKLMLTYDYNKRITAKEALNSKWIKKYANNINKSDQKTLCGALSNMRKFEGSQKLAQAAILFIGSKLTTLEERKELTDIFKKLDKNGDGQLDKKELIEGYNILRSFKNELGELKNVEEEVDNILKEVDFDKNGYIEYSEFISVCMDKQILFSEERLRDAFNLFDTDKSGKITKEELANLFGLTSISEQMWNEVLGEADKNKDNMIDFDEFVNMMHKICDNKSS
# Sequence of Protein kinase 7 (PK7), Plasmodium falciparum 3D7 (PF3D7_0213400) (Q7YTF7 1-343): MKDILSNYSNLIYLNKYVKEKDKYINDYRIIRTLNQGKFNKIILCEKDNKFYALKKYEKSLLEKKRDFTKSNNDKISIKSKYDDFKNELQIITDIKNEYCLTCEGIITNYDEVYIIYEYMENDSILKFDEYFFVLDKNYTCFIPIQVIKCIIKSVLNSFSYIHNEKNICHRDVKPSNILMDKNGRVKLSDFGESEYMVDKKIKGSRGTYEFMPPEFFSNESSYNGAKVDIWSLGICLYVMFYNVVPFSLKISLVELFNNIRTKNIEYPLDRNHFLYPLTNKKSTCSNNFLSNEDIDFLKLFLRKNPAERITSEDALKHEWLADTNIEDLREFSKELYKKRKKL
# Sequence of L-lactate dehydrogenase (Plasmodium falciparum (isolate CDC / Honduras)) (Q27743 whole entry, looked up): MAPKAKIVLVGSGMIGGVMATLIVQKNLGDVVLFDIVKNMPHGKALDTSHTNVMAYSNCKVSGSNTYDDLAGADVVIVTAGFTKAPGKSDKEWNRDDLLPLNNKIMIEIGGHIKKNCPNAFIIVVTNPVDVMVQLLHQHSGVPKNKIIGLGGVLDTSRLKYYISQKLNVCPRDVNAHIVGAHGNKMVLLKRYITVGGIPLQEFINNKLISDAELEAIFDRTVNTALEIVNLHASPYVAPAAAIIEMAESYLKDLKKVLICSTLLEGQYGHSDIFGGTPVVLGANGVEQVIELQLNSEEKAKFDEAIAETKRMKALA
# Sequence of Plasmodium falciparum protein kinase 6 (PK6, PF3D7_1337100) (Q8IDW1 1-305): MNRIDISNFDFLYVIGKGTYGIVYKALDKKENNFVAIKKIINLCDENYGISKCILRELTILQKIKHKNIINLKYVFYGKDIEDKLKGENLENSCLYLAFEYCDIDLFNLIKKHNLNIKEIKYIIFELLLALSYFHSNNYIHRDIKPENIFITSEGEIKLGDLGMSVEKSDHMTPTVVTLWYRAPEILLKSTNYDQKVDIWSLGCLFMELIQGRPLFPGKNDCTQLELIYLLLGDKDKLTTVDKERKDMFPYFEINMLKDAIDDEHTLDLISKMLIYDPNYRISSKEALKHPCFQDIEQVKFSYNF
SMILES,growth inhibition [1],inhibition [2],inhibition [3],growth inhibition [4],outcome [5],outcome [6],outcome [7],outcome [8]
CCN(CC)CCCC(C)Nc1cc(C)nc2cc(Cl)ccc12 (centres undefined),7%,9%,5%,100% (active),inactive,inactive,inactive,inactive
O=c1cc(NCCCNC2CCc3c(Cl)cc(Cl)cc32)[nH]c2ccccc12 (centres undefined),29%,3%,0%,100% (active),inactive,inactive,inactive,inactive
CC(C)(C)OC(=O)NCc1ccc(Nc2nnc(-c3ccc(OCC(=O)NCc4cc(C(F)(F)F)cc(C(F)(F)F)c4)c([N+](=O)[O-])c3)o2)cc1,92% (active),24%,-1%,97% (active),inactive,inactive,inactive,inactive
